# Compound activity deposited in PubChem BioAssay by Sanford-Burnham Center for Chemical Genomics.
# Most compounds without a hit are left out; they make up all but 31% or so of the library.
# CYP2C9 act: increases human cytochrome P450 2C9 activity; P11712; recombinant CYP2C9, luciferin-H conversion, luminescence; active compounds read high; factor 1 = untreated enzyme, 0 = blocked; activation factor at 5 µM; 96,000 compounds, 1.4% hits; AID 1024;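 active = activation factor of 2 or more for CYP2C9 at a 5 µM dose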;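 note: 0 = sulfaphenazole-blocked wells and 1 = vehicle-only wells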
# CYP2C19 act: cytochrome P450 2C19 (human) activation | recombinant CYP2C19, luciferin-H EGE luminescence; active compounds read high; 0 = fully inhibited enzyme, 1 = untreated enzyme | activation factor at 5 µM | 96,000 tested, under 10 active | P33261;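 active = activation factor of at least 2 at 5 µM in the primary screen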;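 note: 0 = wells with 2.5 mM tranylcypromine and 1 = vehicle-only wells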
# PLAP activator: activates human placental alkaline phosphatase | purified PLAP enzyme, luminescent substrate read-out; active compounds read high | activation fold at 20 µM | 96,000 compounds, 1.2% hits | AID 696; in the data active = activation fold above about 2
# Target sequence (P05187 whole entry, looked up): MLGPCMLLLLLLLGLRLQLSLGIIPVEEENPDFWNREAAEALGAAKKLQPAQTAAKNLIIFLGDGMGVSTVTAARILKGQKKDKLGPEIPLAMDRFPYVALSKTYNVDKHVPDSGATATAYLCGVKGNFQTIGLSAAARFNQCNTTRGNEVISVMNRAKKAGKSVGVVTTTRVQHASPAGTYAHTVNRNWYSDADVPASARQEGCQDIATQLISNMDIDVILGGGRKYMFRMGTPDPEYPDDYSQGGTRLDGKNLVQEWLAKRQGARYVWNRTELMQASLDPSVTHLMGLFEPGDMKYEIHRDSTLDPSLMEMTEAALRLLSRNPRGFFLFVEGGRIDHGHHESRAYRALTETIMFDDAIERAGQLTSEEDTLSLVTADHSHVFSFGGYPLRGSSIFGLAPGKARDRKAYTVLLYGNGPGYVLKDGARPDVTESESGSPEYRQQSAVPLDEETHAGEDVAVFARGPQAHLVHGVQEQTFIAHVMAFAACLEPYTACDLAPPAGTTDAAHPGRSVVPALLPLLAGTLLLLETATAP
# CYP2C19 inhib: blocks human cytochrome P450 2C19 | P33261 | CYP2C19 Supersomes, luciferin-H EGE luminescence, 30 min | inhibition, % at 5 µM | 96,000 compounds, 21% hits | AID 778;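 active = CYP2C19 inhibition above a set limit at 5 µM in the primary screen, cut at about 50% in these data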;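 note: plate controls were negative control wells for no effect and 2.5 mM tranylcypromine positive control for full effect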
# CYP2C9 inh: blocks human cytochrome P450 2C9. P11712. CYP2C9 Supersomes, luciferin-H conversion, luminescence. 96,000 compounds, 20% hits. inhibition, % at 5 µM;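 active = blocking of liver enzyme CYP2C9 beyond about 50% at 5 µM, limit read from the data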
# * = called active by the depositor.
SMILES,CYP2C9 act,CYP2C19 act,PLAP activator,CYP2C19 inhib,CYP2C9 inh
Cn1c(=O)oc2cc(S(=O)(=O)N3CCC(C(=O)N4CC=C(c5ccccc5)CC4)CC3)ccc21,1.1,0.3,1.6,72.9*,-5.1
C=CCn1c(SCc2nc(N)nc(N(C)C)n2)nnc1-c1cccnc1,0.8,0.5,1.2,49.4,15.0
CCCCN(CC)Cc1ccc(CNC(=O)Nc2ccc(OC)cc2OC)o1,1,1,1.3,-0.2,1.7
COc1cccc(N(C(=O)c2ccco2)c2nc(-c3sc(NC(=O)c4ccco4)nc3C)cs2)c1,0.5,0.6,1.1,41.3,54.8*
Cc1ccc2nc(SCC(=O)N(CC(C)C)c3c(N)n(CC(C)C)c(=O)[nH]c3=O)[nH]c2c1,0.9,0.7,2.3*,27.1,9.6
Cc1cccc(C(=O)N2CCN(c3ccc(C(F)(F)F)cn3)CC2)c1C,0.6,0.3,2.1*,74.2*,38.9
COC(=O)c1ccc(C2C(Oc3ccccc3)C(=O)N2CCc2ccc(F)cc2)cc1 (stereo not given),0.9,1.1,1,-7.4,8.4
COc1ccc2c(c1OC)C(=O)OC2CC(=O)c1ccc2c(c1)OCO2 (stereo not given),0.6,0.4,0.9,55.7*,42.0
CCC(OC(=O)c1ccco1)C(=O)NCc1ccco1 (stereo not given),0.9,0.7,1,32.8,7.1
COc1ccccc1NC(=O)CN(c1ccc(C)cc1)S(=O)(=O)c1c(C)n[nH]c1C,0,0.3,1.9,69.7*,96.3*
COc1ccc(N2CCN(C(=O)CCN3C(=O)c4ccccc4S3(=O)=O)CC2)cc1,0.9,1,0.9,3.9,13.7
CC(C)CCNC(=O)CCCOc1ccccc1,1.1,0.5,0.9,54.3*,-12.1
Cc1cccc(NC(=O)c2ccccc2OCC(=O)N2CCOCC2)c1C,1,0.9,0.8,9.5,-3.1
Cc1ccc(SCCNC(=O)c2ccc(C)c(S(=O)(=O)Nc3ccccc3C)c2)cc1,0.3,0.3,1.2,66.9*,68.2*
CCC(C)(C(=O)NC1CCCC1)N(CC1CCCO1)C(=O)c1ccc2c(c1)OCO2 (stereo not given),1,0.9,1.2,9.5,3.5
N#CCSc1ccsc1C(=O)Nc1ccc(F)cc1,1.2,0.5,0.8,53.1*,-23.4
Cc1ccccc1N1CCN(Cc2c(C#N)c3ccccc3n2C)CC1,1,0.3,1,67.1*,-3.6
Cc1ccc(CN(CC(=O)NCCc2ccccc2)C(=O)CCCC(=O)Nc2cc(C)on2)cc1,0.4,0.4,1.3,59.7*,62.0*
COc1ccc(-c2cc(C(=O)NCCCn3ccnc3)no2)cc1OC,0.5,0.3,1.5,65.2*,50.4*
O=C(CN1C(=O)C2C3C=CC(C3)C2C1=O)NCCC1=CCCCC1 (stereo not given),0.9,0.5,1.1,51.3*,14.9
CCCCNC1=C(Br)C(=O)CC(C)(C)C1,1,0.2,0.8,82.5*,2.4
Cc1noc(C)c1C(c1ccccc1)c1ccccc1,0.2,0.1,0.7,94.4*,76.2*
CCN(CC)C(=O)CSc1nnc(CCN)o1,0.5,0.5,1.2,47.7,53.3*
C=CCSc1nnc(-c2cc(Br)ccc2N)c(=O)[nH]1,0.3,0.7,1.1,32.0,72.1*
CCC(=O)c1ccc(OCCSc2ncccn2)cc1,1.1,1,1,-1.0,-10.0
SMILES,CYP2C9 act,CYP2C19 act,PLAP activator,CYP2C19 inhib,CYP2C9 inh
CCOc1ccc(N(CC(=O)NC(C)(C)C)C(=O)c2ccco2)cc1,0.1,0.8,1.1,21.6,89.9*
CCOc1ccccc1OCCCC(=O)Nc1ccc(OC)nc1,1.7,0.6,1.1,43.6,-74.4
COc1ccc(S(=O)(=O)NCc2ccc3c(c2)cc(C)n3C)cc1,0.8,0.2,0.8,75.8*,17.7
COc1ccc(S(=O)(=O)N(CC(=O)N2CCN(C)CC2)C2CCCCC2)cc1OC,1,1,1.7,-2.9,-2.7
CC(=O)c1cc(C#N)c(Oc2cccc(C(F)(F)F)c2)nc1C,0.9,0.8,1.3,16.8,10.4
CN(C)c1ccc(C(=S)NCc2ccco2)cc1,0.6,0.1,1,88.3*,37.1
O=C(O)c1ccc(CSc2nnnn2C2CCCCC2)cc1,1,1,1.3,-3.0,-3.7
c1ccc(-c2csc(NNC3=NCCCCC3)n2)cc1,0.9,0.7,2.1*,25.7,14.0
CN(C)Cc1c(O)ccc2occ(C(=O)c3ccccc3)c12,1,1.1,0.9,-9.3,2.0
Cc1nn(Cc2ccccc2Cl)c(C)c1NC(=O)c1cc(-c2ccc(F)cc2)on1,0.5,0.9,0.8,10.2,49.8
Cc1cccc(-n2nnnc2SCC(=O)c2cc(C)n(CC3CCCO3)c2C)c1 (stereo not given),1.6,0.1,1.4,90.0*,-63.4
Cc1sc(C(=O)NCc2cccnc2)c2nc(C)n(CC(=O)NCc3cccnc3)c(=O)c12,0,0.4,0.7,58.9*,96.8*
CCN(CC)C(=O)CSc1nc2sc(C)c(C)c2c(=O)[nH]1,0.8,0.9,1.1,5.6,20.6
CN(C)S(=O)(=O)c1ccc(-c2csnn2)s1,1.5,0.6,0.8,36.7,-45.1
Cc1cc(C)n(C(=O)C2CCCN2S(=O)(=O)c2ccc(Cl)cc2)n1 (stereo not given),0.8,0.6,1.1,39.2,22.5
O=C(OCCCN1CCCC1)C1(c2ccccc2)CCCC1,1.1,1,1,0.0,-13.9
S=C(NCc1cccs1)Nc1cccc(Cl)c1,0.9,0.4,0.9,61.6*,6.4
O=C(NNc1nc(-c2ccccc2)cs1)c1ccccc1,0.5,0.6,1.8,39.9,53.4*
CCOc1ccc(C2Nc3ccc4ccccc4c3-c3c2c(=O)oc2ccccc32)cc1 (stereo not given),0.2,0.5,1.7,52.4*,84.3*
Cn1c(Cn2nnc3ccccc32)nnc1SCC(N)=O,1.2,1.2,1.3,-20.3,-19.4
O=C(CC(Sc1ccccc1)c1cccs1)c1ccco1 (stereo not given),0.1,0,0.8,99.7*,94.9*
O=C(NC1CCN(Cc2ccccc2)CC1)c1cc(-c2ccccn2)nc2ccccc12,0.8,1,1.4,-2.4,16.3
Cc1c(S(=O)(=O)Nc2ccc3c(c2)OCCO3)c(=O)n(C)c(=O)n1C,0.9,0.8,0.9,22.6,9.7
CCC(=O)OC1CSc2nc3ccccc3n2C1 (stereo not given),0.8,0.6,0.9,39.7,17.0
CCN(c1ccccc1)S(=O)(=O)c1ccc(NC(=S)NC(=O)c2cccs2)cc1,0.2,0.7,1.2,32.4,77.0*
SMILES,CYP2C9 act,CYP2C19 act,PLAP activator,CYP2C19 inhib,CYP2C9 inh
COc1ccc(-c2n[nH]c3c2C(c2ccc(OC)c(OC)c2)N(c2ccccc2)C3=O)cc1 (stereo not given),0.6,0.7,2.4*,34.2,43.3
CCOc1ccc(CCNC(=O)C(O)c2ccccc2)cc1 (stereo not given),0.4,0.5,0.9,47.1,57.0*
COc1ccc(-c2ccc(-c3noc(-c4ccccc4F)n3)c(OC)n2)cc1,0.9,1,0.9,0.6,8.4
Cc1cc(C)c(C)c(S(=O)(=O)NCC(=O)Nc2sc3c(c2C(N)=O)CCCC3)c1C,0.8,0.7,1.3,31.6,22.1
COC(=O)c1ccc(CNC(=O)/C=C/c2cc([N+](=O)[O-])ccc2OC(F)F)cc1,1,0.9,0.9,10.8,1.2
COC(=O)c1c(NC(=O)CSc2nnnn2-c2ccccc2)sc2c1CCC(C(C)(C)C)C2 (stereo not given),0.5,0.9,1.3,5.2,46.0
C=C(C)c1ccc(C(C)(C)NC(=O)N2CCN(C)CC2)cc1,1,0.8,1.4,18.7,4.4
COc1ccc(-c2nc3ccccc3n2Cc2ccc(C)cc2)cc1,0.8,1,1.1,-2.2,23.1
